Measured values: PubChem BioAssay (NCI)
Values joined by “and” are separate entries in the source; they are usually repeats but may differ in a detail not shown here. Equal values may be shown once. This is part of a sample that, as a whole, favours compounds with a hit. Of some 83,000 tested, about 20% had one in any assay.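 Plates (96-well) were seeded with cells, treated with compound at one concentration, and incubated for 48 hours before percent growth was determined.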 Unmarked numbers belong to inactive results. Active and inactive are the calls of the source.

Each molecule was assayed on SNB-75 CNS (assay: NCI-60 one-dose screen, 48 h (100 = growth as untreated, 0 = no growth, -100 = all killed)). Settings: 1 µM.
Method: Growth inhibition of the SNB-75 human tumor cell line is measured as a screen for anti-cancer activity. Cells are grown in 96 well plates and exposed to the test compound for 48 hours. Compounds are tested at a single concentration, which is 10^-5 M for most compounds. The reported endpoint is percent growth (GI% or GIPRCNT), where numbers from 0 - 100% represent growth inhibition, and numbers from -100% - 0 represent cell death. For example, a value of 40 represents 60% growth inhibition. A value of 0 means no net growth occurred over the course of the experiment. A value of -40 indicates 40% of cells at the beginning of the experiment died by the end of the experiment. A value of -100 means all cells are dead at the end of the experiment.
NCI-60 Human Tumor Cell Lines Screen was performed using the standard one-dose NCI protocol, which is described in more detail at https://dtp.cancer.gov/discovery_development/nci-60/default.htm.
Compounds with GIPRCNT values below 10 were considered active. Activity score was based on GIPRCNT using the following formula: […]
Score is 0 for GIPRCNT values of 100 or above, 50 for GIPRCNT values of 0, and 100 for GIPRCNT values of -100.

SMILES	growth [%]
CC/C(=C(/c1ccc(O)cc1)c1ccc(OCCN(C)C(=O)CCOCCNC(=O)Cc2ccc3c(c2)CN([C@@H]2CCC(=O)NC2=O)C3=O)cc1)c1ccccc1	57

Same assay, conditions: 10 µM

SMILES	growth [%]
CC/C(=C(/c1ccc(O)cc1)c1ccc(OCCN(C)C(=O)CCOCCNC(=O)Cc2ccc3c(c2)CN([C@@H]2CCC(=O)NC2=O)C3=O)cc1)c1ccccc1	27.8

Same assay, conditions: 10 µM unless noted

SMILES	growth
Cc1ccccc1Nc1nnc(-c2c[nH]c3ccccc23)o1	26%
O=C(N/N=C/c1ccoc1)c1[nH]c2ccc(Br)cc2c1-c1ccccc1	-79.6% (active)
Cc1ccc(C(=O)Nc2cc(-c3ccncc3)cc(C(F)(F)F)c2)cc1C#Cc1cnc2cccnn12	93.7%
Cn1cc(-c2cc(N)n3nc(-c4c[nH]c5ccccc45)cc3n2)c2cc(Cl)ccc21	-14.7% (active)
O=C1Nc2cc(-c3ccc(NS(=O)(=O)c4ccc(F)c(Cl)c4)cc3)ccc2/C1=C/c1ccc[nH]1	62.7%
COc1ccc(SC2c3cc(OC)ccc3Oc3nc(N)c(C#N)c(N)c32)cc1 (stereo not given)	49.6%
CCCCCCCCc1ccc(C(=O)Nc2ccc(C)c(OP(=O)(O)O)c2)cc1	89.8%
Cc1ccc(C(=O)Nc2cc(-n3ccnc3C)cc(C(F)(F)F)c2)cc1C#Cc1cnc2cccnn12	-28.1% (active)
O=c1[nH]c2ccccc2cc1COc1ccc(Nc2nccc(-c3ccc(Cl)cc3)n2)cc1	60.5%
COc1ccc(OC)c(Cn2cc(C#N)c(N)c2C(=O)c2ccc(Br)cc2)c1	50.4%
Clc1ccc(Nc2nnc(-c3c[nH]c4ccccc34)o2)cc1	59.5%
COc1ccc(C(=O)c2cc(C(C)=O)c3c(C)cc(C)cn23)cc1	2.27% (active)
CCOc1ccc(-c2cc(-c3cc(C(C)C)c(O)cc3C)nn2-c2ccc(S(N)(=O)=O)cc2)cc1	32.6%
C[C@@H]1CN(c2ccc3ncc(C#Cc4cncc(C(=O)Nc5ccc(CN6CCN(C)CC6)c(C(F)(F)F)c5)c4)n3n2)C[C@@H](C)O1	-95.9% (active)
O=C1Nc2ccccc2/C1=C/C(=O)c1cc2ccccc2oc1=O	126%
O=C(CSc1nc2ccccc2c(=O)[nH]1)Nc1ccccc1C(=O)O	139%
N#Cc1c(-c2ccc(F)cc2)nc(SCc2ccccc2)nc1N1CCNCC1	-93% (active)
COc1ccc(NC(=O)Cn2c(/C=C/c3cccc(OC)c3)nc3ccccc3c2=O)cc1	-34.5% (active)
Fc1ccc(Nc2nnc(-c3c[nH]c4ccccc34)o2)cc1	88.9%

SMILES	growth
O=C1Nc2ccccc2/C1=C\c1ccc(OCC(=O)c2ccc(Br)cc2)cc1	79.6%
COc1sc(/C=N/NC(=O)c2[nH]c3ccc(Br)cc3c2-c2ccccc2)cc1Cl	42%
Oc1ccc(Cl)c(Nc2ncnc3c2cnn3CC(Cl)c2ccc(Br)cc2)c1 (stereo not given)	3.71% (active)
COc1ccc(-c2nnc3c(/C=C/c4ccc(Br)cc4)nc4ccccc4n23)cc1	83.4%
O=C(NNC(=S)NC(=O)c1ccccc1)c1ccc(OCc2nc3ccc(Cl)cc3[nH]2)cc1	-17.8% (active)
CN1CCc2c(sc3ncnc(N/N=C/c4cccc(Cl)c4Cl)c23)C1	76.3%
CN1C(=O)C2(C(C#N)=C(c3ccc(Cl)cc3)Nc3c2c(-c2ccccc2)nn3-c2ccccc2)c2ccccc21 (stereo not given)	69.4%
CN1C(=O)/C(=C/c2ccco2)S/C1=N/c1nccs1	97.4%
O=C(Cn1c(-c2ccccc2)nc2ccccc21)N=Nc1c(O)[nH]c2ccc(Br)cc12	-62.4% (active)
CCCCCCCCc1ccc(C(=O)Nc2cccc(O)c2)cc1	103%
CN(C)CCOc1ccc(C(=O)C2[C@H](c3ccc(Cl)cc3)[C@@H](c3ccccc3)NC23C(=O)Nc2ccc(Cl)cc23)cc1 (stereo not given in full)	-90.7% (active)
Cc1ccc(C(=O)Nc2ccc(-n3ccnc3)c(C(F)(F)F)c2)cc1C#Cc1cnc2cccnn12	-2.9% (active)
Nc1cccc(-n2c(COc3ccc(I)cc3)nc3ccccc32)c1	52.9% and 91.4%
COC(=O)c1c(C(=O)OC)c2c3ccccc3c3ccccc3n2c1C(=O)C(F)(F)F	87.9%
Cc1ccc(C(C)C)cc1Oc1cccc(-c2c(-c3ccc(C(F)(F)F)cc3)ncn2C2CCNCC2)n1	-94.1% (active)
Cc1ccc(C2CC(c3ccc(NC(=S)Nc4ccccc4)cc3)=NN2c2ccc(S(N)(=O)=O)cc2)cc1 (stereo not given)	21.4%
COc1c(F)ccc(C(=O)Nc2ccc3nc(NC(=O)C4CCCN(S(=O)(=O)c5ccc(C(C)(C)C)cc5)C4)sc3c2)c1F (stereo not given)	66.4%
O=C(Cc1c(-c2ccccc2[N+](=O)[O-])n(-c2ncnc3c2c(-c2ccccc2)c(-c2ccccc2)n3Cc2ccccc2)[nH]c1=O)c1ccc(Cl)c(Cl)c1	14%
COc1ccc(C(=O)NNC(=O)CSc2nc3sc4c(c3c(=O)n2-c2ccc(Cl)cc2)CCCC4)cc1	44.5%
